SARS PLP yeast: inhibitors of SARS-CoV papain-like protease in yeast. S. cerevisiae expressing SARS-CoV PLpro, growth rescue. Potency, µM (series often up to 32.9 µM), inactives show top-dose activity, positive = growth rescue, most hits filed as activators. hit rate 0.19% among 330,000; calls by dose curve; note: potency is the fitted concentration of half-maximal effect; 0% is about no effect; nearly all actives have a fitted effect of over 55% in size
HCV inhibitor: HCV inhibition | AID 651820 | Huh7.5.1 HCVcc-Cre infection, luciferase reporter, 44 h | hit rate 3.4% among 340,000 | Potency, µM (doses to about 41.8 µM), inactives show at the top dose activity change, negative = inhibition, actives largely listed as inhibitors; active = well fitted inhibition curve with a large enough effect; inconclusive = small, poorly fitted or top-dose-only effect, or another doubt; inactive = no such curve, though single readings can be large or run the other way; note: potency is the fitted concentration of half-maximal effect; % is set by controls: 0 for no effect and ±100 for the full control effect
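After 44 h co-culture of compound, cells and HCVcc-Cre (~0.5 moi), substrate is added for 15 min at room temperature and luciferase measured over 15 sec. Cells were seeded at 1,000/well and pre-cultured 4 h.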
FMDV antiviral: blocks foot and mouth disease virus; Potency, µM (titrated, usually from 57.9 µM), inactives show at the highest dose activity change, negative = inhibition, usual class: inhibitors; hit rate 1.2% among 410,000; FMDV antiviral cell-based qHTS; AID 1159524; calls by dose curve; tested in HEK293T cells; note: read-out not given here; potency is the fitted concentration of half-maximal effect; % is set by controls: 0 for no effect and ±100 for the full control effect; nearly all actives have a fitted effect of over 45% in size
MARV entry inh: blocks Marburg virus binding to or entry into cells; Marburg virus pseudotyped entry inhibition, cell reporter; Potency, µM (top dose mostly 37.8 µM), for inactives: at the highest dose activity change, negative = inhibition, hits mostly inhibitors; hit rate 1.8% among 300,000; calls by dose curve; tested in HEK293 cells; note: potency is the fitted concentration of half-maximal effect; % is set by controls: 0 for no effect and ±100 for the full control effect
Lassa entry inh: blocks Lassa virus binding to or entry into cells; Lassa virus pseudotype entry inhibition, cell reporter; Potency, µM (highest dose often 37.9 µM), for the others: top-dose activity change, negative = inhibition, actives largely listed as inhibitors; hit rate 1.2% among 300,000; calls by dose curve; tested in HEK293 cells; note: potency is the fitted concentration of half-maximal effect; % is set by controls: 0 for no effect and ±100 for the full control effect; nearly all actives have a fitted effect of over 50% in size
HCMV inh: blocks human cytomegalovirus replication. HFF cells, HCMV-luciferase reporter, 72 h; active compounds read low. activity change, negative = inhibition, % at 57.5 µM. hit rate 4.5% among 410,000. AID 1259415; in the data active = activity change below about -60%; inconclusive = no clear call, values can overlap the other calls; inactive = above about -39%; note: % is set by controls: 0 for no effect and ±100 for the full control effect
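Steps: HFFs plated, 16 h 37C; compounds added; HCMV-luciferase added to MOI 1 PFU/cell; 72 h 37C; OneGlo reagent, 5 min room temperature; luminescence read, normalized to controls.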
The depositor's hits bear a star; u = inconclusive; x = no result shown; ! = not confirmed by another sample; [ ] = remark or other dose. The list is not random: actives were taken first. Their share in the collection is about 8%.

SMILES | SARS PLP yeast | HCV inhibitor | FMDV antiviral | MARV entry inh | Lassa entry inh | HCMV inh
O=C(OCC(=O)N1CCN(c2ccccc2)CC1)c1cnc(Cl)c(Cl)c1 | -10.2% | x | x | x | x | -29.1
O=C1CCN(Cc2cccc(C(F)(F)F)c2)CCN1Cc1ccccn1 | x | x | -10.5% | x | x | x
COc1ccc(-c2coc3c(C(=O)NCc4ccc(OC)c(OC)c4)cccc23)c(C)c1 | x | x | u | x | x | -74.7*
O=C1C=C(c2ccc3c(c2)OCO3)C[C@@H](c2ccc3c(c2)OCO3)C1 | 3.2% | u | 1.3% | x | x | 2.0
CCN(C(=O)C(C)N1C(=O)/C(=C/c2cccs2)SC1=S)C1CCS(=O)(=O)C1 (centres undefined) | u | -14.5% | -18.9% | x | x | -63.5*
CCN(CC)CCCC(C)Nc1nccc2c(Cl)cccc12 (centres undefined) | x | 10µM* | -17.6% | u | u | -34.7
Cc1ccc(C(=O)N(Cc2ccc(N(C)C)cc2)CC2CCCO2)cc1 (centres undefined) | x | x | 27.2% | -9.1%[46.1 µM] | u | -2.6
COc1ccc2[nH]c3c(Cl)ncnc3c2c1 | 9.9% | u | -19.8% | u | -23.1% | 7.5
CC(C)Cc1nn2c(=O)cc(COC(=O)c3ccc(NC(=O)CCc4ccccc4)cc3)nc2s1 | x | x | 10.7% | x | u | -19.6
COC(=O)NC(=C(Cl)Cl)S(=O)(=O)c1ccccc1 | x | 11.2µM* | 28.2µM* | u | 12.6µM* | -31.2
CC(=O)Nc1ccc(NC(=O)c2cnc(N3CCN(Cc4cccc(C(F)(F)F)c4)C3=O)o2)cc1 | x | x | x | x | x | -8.5
Cc1ccc(Cl)cc1NC(=O)CCS(=O)(=O)c1cccc2nonc12 | 1.2% | 4.7% | 13.6% | 4.9%[46.1 µM] | 27.5% | -5.2
COc1ccc(-c2nsc3c(N4CCN(C(=O)c5ccco5)CC4)ncnc23)cc1 | 0.6% | 4.4% | u | -4.0% | -2.0% | -13.9
COc1ccc(Cl)cc1NC(=O)CCS(=O)(=O)c1cccc2nonc12 | x | x | 3.8% | 23.8%[46.1 µM] | 4.0%[46.1 µM] | -86.0*
COc1cc(C2c3cc4c(cc3OC(NNC(N)=S)C2C)OCO4)cc(OC)c1OC (centres undefined) | x | -12.2% | -18.5% | u | u | -80.5*
Cc1nn(CCC(=O)N2CCN(c3ccccc3)CC2)c(C)c1S(=O)(=O)N1CCCC1 | x | x | 0.0% | x | -3.4%[46.1 µM] | -9.6
CCOC(=O)c1sc2cccc(F)c2c1S(=O)(=O)N1CCN(c2cccc(Cl)c2)CC1 | x | x | -13.9% | x | -21.3%[46.1 µM] | -8.6
Cc1nc2c(Cl)cc(Cl)cc2[nH]1 | -39.0% | u | 6.8% | 4.3% | 22.3% | -65.5*
CC(NC(=O)c1c(O)nc2ccccn2c1=O)c1ccccc1 (centres undefined) | x | x | -5.4% | 9.2%[46.1 µM] | x | -20.8
COc1ccc(CCNC(=O)CCS(=O)(=O)c2ccc3c(c2)NC(=O)C(C)S3)cc1OC (centres undefined) | -12.6% | 1.4% | -15.0% | x | x | -31.4
O=[N+]([O-])c1ccc(Sc2cccc[n+]2[O-])c2nonc12 | -6.8% | 10µM* | 6.31µM* | u | u | -106.2*
CCCCCn1c(=O)[nH]c2cc(C(=O)N3CCN(c4ccc(C(C)=O)cc4)CC3)ccc2c1=O | -2.2% | 7.94µM* | u | u | -16.2%[46.1 µM] | -74.0*
COc1ccc(-c2noc(-c3ccccc3C(=O)Nc3cccnc3)n2)cc1 | -2.2% | 10µM* | u | u | -23.3% | 9.8
CN1C[C@@H](O)[C@@H](O)[C@@H](O)[C@@H]1CO | x | x | x | 21.8% | x | x
c1ccc(CC2CCN(c3ncnc4sccc34)CC2)cc1 | -13.3% | 3.98µM* | u | -12.9%[46.1 µM] | -8.5%[46.1 µM] | -85.3*
SMILES | SARS PLP yeast | HCV inhibitor | FMDV antiviral | MARV entry inh | Lassa entry inh | HCMV inh
c1ccc(CSc2nnc(-c3cccnc3)o2)cc1 | -13.9% | 14.3% | 50.7% | 12.2% | 18.2% | -40.0
O=C(COc1ccc2oc3c(c2c1)CCCC3)Nc1ccc(Cl)cc1 | x | x | -0.4% | -1.8%[46.1 µM] | -3.9%[46.1 µM] | -30.7
CN1CCN(C(=O)CCN2C(=O)/C(=C\c3ccc(F)cc3)SC2=S)CC1 | -3.9% | u | u | 0.8% | u | 42.2
O=C(COc1ccccc1-c1ccccc1)NCCN1C(=O)S/C(=C\c2cccnc2)C1=O | -12.1% | 0.3% | 31.6µM* | -50.7% | -10.5% | -3.8
CCc1ccc(CNC(=O)CN2C(=O)c3cccnc3Oc3ccc(C)cc32)cc1 | x | x | -9.4% | x | -29.9%[46.1 µM] | u
CCc1cc2c(N3CCN(c4ccccc4)CC3)ncnc2s1 | -11.7% | 8.91µM* | 25.1µM* | u | u | -70.0*
CCC(C)Sc1ccc([C@@H]2[C@@H]3C(=O)N(C)C(=O)[C@@H]3[C@]3(C(=O)OC)CCCCN23)cc1OC (some centres undefined) | 3.0% | -5.3% | -19.2% | x | x | 69.6
Fc1ccccc1Sc1ccccc1CNC1=NCCN1 | -59.9% | u | -17.5% | -8.1% | u | -61.3*
S=C(NCc1ccco1)Nc1ccc(Cl)cc1Cl | u | -14.1% | 42.0% | 6.2% | -1.2% | -73.6*
O=C(Nc1ccccc1CC[N+](=O)[O-])N1CCN(c2ccccc2)CC1 | -0.5% | -6.6% | -7.9% | 10µM* | -2.1% | -24.1
FC(F)Oc1ccc(-c2c[n+]3c(n2-c2ccccc2)CCCCC3)cc1 | 0.4% | 5.1% | -21.5% | x | x | u
COc1cccc(-n2c(O)c(C=NCc3ccc4c(c3)OCO4)c(=O)[nH]c2=O)c1 | 3.2% | -11.4% | -15.9% | -1.6% | -4.2% | -105.0*
NS(=O)(=O)c1ccc(N=Nc2c(O)[nH]c3ccc(-c4cnco4)cc23)cc1 | x | x | x | x | 12.5µM* | x
COc1ccc(N2CCN(C(=O)c3cn(C4CCCC4)c(=O)c4c3c3ccccc3n4C)CC2)cc1 | -0.3% | u | 15.6% | 8.91µM* | u | 37.2
O=C1CC(=O)N(CCNc2ncc(C(F)(F)F)cc2Cl)C(=O)N1 | 15.9% | 11.5% | -15.0% | 5.7% | -6.3% | 27.3
CCCc1ccc(C(C)NC(=S)NC2CCCCC2)cc1 (centres undefined) | -1.8% | u | -25.0% | x | x | -73.1*
O=C(c1cnc(N2CCOCC2)c2ccccc12)N1CCN(c2ccccc2)CC1 | x | x | u | x | -10.8%[46.1 µM] | -20.7
CN1c2ccccc2C(C)(C)[C@]12C=Cc1cc(O)ccc1O2 | 0.7% | 12.6µM* | u | u | -15.9% | u
CCOC(=O)C1=C(O)c2ccccc2C(=O)/C1=C\c1ccc(CC)cc1 | -45.0% | u | u | 2.06µM* | u | x
COc1ccc2c(c1)c(/C=N/Nc1nc3ccccc3[nH]1)c(C)n2C | -0.3% | u | u | u | u | -100.6*
O=C(Nc1cccc(-c2nc3ncccc3o2)c1)c1ccc(-c2cccc(Cl)c2Cl)o1 | x | x | 11.2µM* | 6.3%[46.1 µM] | -18.7%[46.1 µM] | -91.5*
CC(C)(C)NC(=S)NNC(=O)[C@H]1C[C@@H]1c1ccccc1 | -1.6% | 22.5% | 65.6% | 18.2%[46.1 µM] | 0.891µM* | 3.6
Nc1cc(C(=O)O)ccc1N1CCCCCC1 | 2.0% | 5.62µM* | x | -9.3% | -12.0% | 28.1
